Screening data deposited in PubChem BioAssay by several laboratories.
VLA-4 inh = inhibition in human VLA-4 binding assay, primary screen, VLA-4 allosteric modulator project, MLPCN library, flow cytometry, VLA-4 expressing cells. ligand binding flow cytometry. inhibition, % (about 7 µM as worked out from the volumes in the protocol). 0.2% of 330,000 active. AID 2557, 2010; in the data active = inhibition above about 50%
Target sequence (P13612 whole entry, looked up): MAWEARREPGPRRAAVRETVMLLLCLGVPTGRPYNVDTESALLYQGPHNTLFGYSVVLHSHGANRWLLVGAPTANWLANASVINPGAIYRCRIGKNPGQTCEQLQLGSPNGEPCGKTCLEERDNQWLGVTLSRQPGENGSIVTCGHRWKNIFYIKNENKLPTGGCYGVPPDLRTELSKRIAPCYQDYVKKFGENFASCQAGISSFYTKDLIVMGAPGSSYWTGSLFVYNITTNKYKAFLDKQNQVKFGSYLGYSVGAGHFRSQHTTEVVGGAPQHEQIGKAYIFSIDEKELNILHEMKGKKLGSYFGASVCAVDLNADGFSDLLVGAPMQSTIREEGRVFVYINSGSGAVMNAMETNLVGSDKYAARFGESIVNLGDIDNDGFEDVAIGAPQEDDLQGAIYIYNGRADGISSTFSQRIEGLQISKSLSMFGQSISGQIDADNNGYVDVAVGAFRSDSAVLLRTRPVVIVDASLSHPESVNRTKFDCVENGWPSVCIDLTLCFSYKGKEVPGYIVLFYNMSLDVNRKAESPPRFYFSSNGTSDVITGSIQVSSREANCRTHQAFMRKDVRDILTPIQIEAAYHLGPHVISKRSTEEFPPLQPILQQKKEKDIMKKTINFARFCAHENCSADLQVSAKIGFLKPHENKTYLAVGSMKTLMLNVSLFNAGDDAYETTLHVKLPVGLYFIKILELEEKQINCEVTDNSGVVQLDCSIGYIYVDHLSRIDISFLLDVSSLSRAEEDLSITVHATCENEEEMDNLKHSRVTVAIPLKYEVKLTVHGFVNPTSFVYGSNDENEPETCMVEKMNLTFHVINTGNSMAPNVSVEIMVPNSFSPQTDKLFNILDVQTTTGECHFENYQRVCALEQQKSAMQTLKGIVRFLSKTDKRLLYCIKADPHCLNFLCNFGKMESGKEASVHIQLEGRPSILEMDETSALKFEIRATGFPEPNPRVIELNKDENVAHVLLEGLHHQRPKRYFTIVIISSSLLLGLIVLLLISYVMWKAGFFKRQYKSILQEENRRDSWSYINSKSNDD
HIF act = HIF pathway transcriptional activators, primary screen, cell-based, U2OS HRE-luciferase, luminescence; 0.32% of 300,000 active; U2OS HRE-luciferase reporter; normalized: DMSO 0%, desferrioxamine 100%; activation, % at 7.5 µM (by protocol);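 active = mean activation of at least 10% of the iron chelator positive control signal, with at least half of replicates also reaching 10%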
AI-2 QS mod = Vibrio harveyi AI-2 quorum sensing modulators, primary screen, JMH597 strain, luminescence/OD600 ratio; activity change, % at 7.5 µM; 0.4% of 300,000 active; Vibrio harveyi JMH597 AI-2 luminescence/OD600 ratio, 9 h; stronger effect = lower value; strain lacks LuxN and CqsS sensors; 0 = neutral-control median; in the data active = activity change below about -75%, passing the limit was not always enough;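 note: luminescence divided by OD600 gain over 9 h not by final OD600 alone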
CHT block = inhibitors of human choline transporter CHT. 0.86% of 310,000 active. CHT-expressing cells, membrane potential dye, choline response; stronger effect = lower value. AID 488975, 2010. B-score at 10 µM;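 active = B-score over 3 SD under the library average, and starting fluorescence ratio not unusually high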;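 note: choline stimulus applied at its EC90 after an EC20 pre-addition; B-score computed on integrated fluorescence ratio after choline addition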
Platelet DG rel = inhibitors of platelet dense granule secretion, primary screen, cell-based, MLPCN, human platelets; AID 1663, 2009; inhibition, %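 (compounds screened at 7.5 µM in platelet-rich plasma)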; human platelet-rich plasma, SFLLRN dense granule ATP release, luminescence; 0.22% of 300,000 active;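 active = mean replicate score, as percent of positive control, at or above 50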
CHT PAM = CHT positive allosteric modulators, primary screen, cell-based, membrane potential dye, choline EC20 | High affinity choline transporter 1 (Homo sapiens), Q9GZV3 | CHT-expressing cells; stronger effect = higher value; LV-AA mutant CHT in HEK293 cells | B-score at 10 µM | 0.49% of 310,000 active;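 active = initial fluorescence not abnormally high and integrated response B-score, plate-corrected, over 3 SD above library mean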
* = called active by the depositor. Sampled rows, rich in hits. Any-hit rate of the full collection: about 2.2%.

What do the screens show for `O=C(COC(=O)CCC(=O)c1ccc(F)cc1)Nc1cccc(S(=O)(=O)N2CCCC2)c1`?
VLA-4 inh: 3.4; HIF act: -0.3; AI-2 QS mod: -42.4; CHT block: inactive; Platelet DG rel: 58.6*; CHT PAM: inactive

What do the screens show for `CCOC(=O)c1ccc(NC(=S)NC(=O)c2cncc(Br)c2)cc1`?
VLA-4 inh: 2.6; HIF act: 0.8; AI-2 QS mod: 19.5; CHT block: inactive; Platelet DG rel: -4.5; CHT PAM: inactive

Results for COc1cc2c(cc1NC(=O)CSc1nc3ccc(C)cc3[nH]1)oc1ccccc12 ?
VLA-4 inh: -16.8; HIF act: 0.0; AI-2 QS mod: 21.4; CHT block: inactive; Platelet DG rel: -3.4; CHT PAM: inactive

Results for CCCCOc1ccc(CN(CCO)CCO)cc1[N+](=O)[O-] ?
VLA-4 inh: 11.4; HIF act: 0.4; AI-2 QS mod: 22.9; CHT block: inactive; Platelet DG rel: -0.1; CHT PAM: inactive

Results for Cc1nn(CC(=O)Nc2ccccc2)c(=O)c2ccccc12 ?
VLA-4 inh: 9.5; HIF act: -0.2; AI-2 QS mod: -87.8*; CHT block: inactive; Platelet DG rel: -1.1; CHT PAM: inactive

Results for CN(c1ccccc1)S(=O)(=O)c1cc(Cl)ccc1Cl ?
VLA-4 inh: 51.3*; HIF act: -0.4; AI-2 QS mod: 20.6; CHT block: inactive; Platelet DG rel: -0.1; CHT PAM: inactive

Results for COC(=O)C1=C(C)N(Cc2ccccc2)C(=NCc2cccc(Cl)c2)N[C@H]1c1cccc(F)c1 ?
VLA-4 inh: 43.2

How did Cn1cccc1-c1cc(C(=O)N/N=C/c2cc(Br)ccc2O)[nH]n1 do in these assays?
VLA-4 inh: 4.3; HIF act: 10.4*; AI-2 QS mod: inconclusive; CHT block: inactive; Platelet DG rel: 8.3; CHT PAM: inactive

What do the screens show for `CCN(CC)c1ccc(/C=N/NC(=O)c2ccc3nc[nH]c3c2)c(O)c1`?
VLA-4 inh: 14.6; HIF act: 95.6*; AI-2 QS mod: -67.0; CHT block: inactive; Platelet DG rel: 9.5; CHT PAM: inactive

Results for CCc1ccccc1Nc1nc(N)nc(COC(=O)c2c(C)noc2C)n1 ?
VLA-4 inh: 3.7

Results for O=C(NCCc1ccccc1)c1cc2sccc2n1Cc1ccccc1 ?
VLA-4 inh: 0.1; HIF act: 74.6*; AI-2 QS mod: -0.2; CHT block: inactive; Platelet DG rel: 2.2; CHT PAM: inactive

How did O=C([O-])c1cc(-c2ccccc2)cc(-c2ccccc2)[n+]1Cc1ccccc1 do in these assays?
VLA-4 inh: -9.6; HIF act: -0.7; AI-2 QS mod: -13.4; CHT block: inactive; Platelet DG rel: -0.3; CHT PAM: 6.79*

Results for CCn1c(Cc2cccn2C)nnc1SCC(=O)c1ccc(C)cc1 ?
VLA-4 inh: 2.5; HIF act: 0.2; AI-2 QS mod: -0.6; CHT block: inactive; Platelet DG rel: 58.4*; CHT PAM: inactive

Results for O=C(NCc1ccc2c(c1)OCO2)c1ccc2c(c1)N(Cc1c(F)cccc1Cl)C(=O)CS2 ?
VLA-4 inh: 8.2; HIF act: -0.3; AI-2 QS mod: 11.7; CHT block: inactive; Platelet DG rel: -1.0; CHT PAM: inactive

How did Cc1ccc(CCC(=O)Nc2ccc(S(N)(=O)=O)cc2)o1 do in these assays?
VLA-4 inh: 1.0; HIF act: -0.2; AI-2 QS mod: 23.0; CHT block: inactive; Platelet DG rel: 16.5; CHT PAM: inactive

What do the screens show for `Cc1ccc(C(=O)Cn2nnc(-c3ccccc3)n2)cc1`?
VLA-4 inh: -1.1; HIF act: 1.0; AI-2 QS mod: -92.3*; CHT block: inactive; Platelet DG rel: -7.4; CHT PAM: inactive

What do the screens show for `CC1CCN(S(=O)(=O)c2ccc(NC(=O)CN3C(=O)NC(C)(c4ccccc4)C3=O)cc2)CC1` (centres undefined)?
VLA-4 inh: 15.7; HIF act: 0.0; AI-2 QS mod: -78.6*; CHT block: inactive; Platelet DG rel: -0.8; CHT PAM: inactive

What do the screens show for `O=C(c1ccc(NC2=NC3CS(=O)(=O)CC3S2)cc1)N1CCN(c2ccccc2F)CC1` (centres undefined)?
VLA-4 inh: 7.1; HIF act: 0.5; AI-2 QS mod: 18.2; CHT block: inactive; Platelet DG rel: -0.7; CHT PAM: inactive

What do the screens show for `O=C1CC(/C=C/c2ccccc2)(C(=O)NC2CCCC2)N1c1ccc(S(=O)(=O)N2CCCC2)cc1` (centres undefined)?
VLA-4 inh: -3.4; HIF act: 0.1; AI-2 QS mod: 15.3; CHT block: inactive; Platelet DG rel: -3.7; CHT PAM: inactive

What do the screens show for `COc1cc2c(cc1OC)-c1cc(N3CCCCCC3)nc(=O)n1CC2`?
VLA-4 inh: -3.9; AI-2 QS mod: 13.4; CHT block: inactive; Platelet DG rel: 53.6*; CHT PAM: inactive

What do the screens show for `O=C(N/N=C/c1ccc2c(c1)OCO2)c1cccs1`?
VLA-4 inh: 12.2; HIF act: 3.7; AI-2 QS mod: 19.2; CHT block: inactive; Platelet DG rel: 6.6; CHT PAM: inactive

How did NS(=O)(=O)c1cc(C(=O)OCC(=O)Nc2ccccc2[N+](=O)[O-])ccc1Cl do in these assays?
VLA-4 inh: -20.0; HIF act: -0.5; AI-2 QS mod: 16.9; CHT block: inactive; Platelet DG rel: -5.7; CHT PAM: inactive

How did COc1ccc(NC(=O)CSc2nc3c(c(=O)[nH]2)CCC3)cc1OC do in these assays?
VLA-4 inh: 0.9; HIF act: 11.7*; AI-2 QS mod: 8.7; CHT block: inactive; Platelet DG rel: 1.2; CHT PAM: inactive

How did Oc1c(N=Nc2ccccc2)sc2ccccc12 do in these assays?
VLA-4 inh: -9.3; HIF act: -1.2; AI-2 QS mod: 9.1; CHT block: inactive; Platelet DG rel: 55.8*; CHT PAM: inactive

Results for COc1ccc(C)cc1Nc1n[n+](-c2ccccc2)c(-c2ccc(C(=O)O)cc2)s1 ?
VLA-4 inh: 3.9; HIF act: 1.0; AI-2 QS mod: 13.4; CHT block: inactive; Platelet DG rel: 2.2; CHT PAM: inactive

What do the screens show for `CCCC(C)NC(=O)CN1C(=O)NC2(CCc3ccccc32)C1=O` (centres undefined)?
VLA-4 inh: 7.9; HIF act: 39.6*; AI-2 QS mod: 39.9; CHT block: inactive; Platelet DG rel: -3.2; CHT PAM: inactive

Results for N#CC(C#N)=C1C=CC=CN1/C(=C\c1ccco1)C(=O)c1ccc(Cl)cc1 ?
VLA-4 inh: 16.9; CHT block: inactive; CHT PAM: inactive
